Screening data deposited in PubChem by National Center for Advancing Translational Sciences (NCATS).
JMJD2A Tudor inh: blocks the human JMJD2A Tudor domain; Potency, µM (highest dose often 114 µM), inactives show at the highest dose activity change, negative = inhibition, hits mostly inhibitors; AID 504339; hit rate 4.4% among 390,000; AlphaScreen JMJD2A-Tudor / H3K4me3 peptide binding; O75164; further: on the % scale 0 is the no-effect control and ±100 the full control effect; nearly all actives have a fitted effect of over 50% in size
BAZ2B block: BAZ2B (human) inhibition; Q9UIF8; AlphaScreen BAZ2B-H3K14Ac peptide displacement; Potency, µM (top dose mostly 114 µM), for inactives: at the top dose activity change, negative = inhibition, actives largely listed as inhibitors; hit rate 4.4% among 360,000; AID 504333; further: on the % scale 0 is the no-effect control and ±100 the full control effect; nearly all actives have a fitted effect of over 60% in size
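Multi-concentration screen (max 110 uM) measuring displacement of acetylated histone H3 peptide from BAZ2B by AlphaScreen, using 50 nM protein, 50 nM peptide and 10 ug/mL streptavidin donor plus Ni-chelate acceptor beads.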
HP1b chromo inh: HP1-beta chromodomain-methylated histone interaction inhibition; hit rate 0.56% among 390,000; Potency, µM (doses to about 114 µM), without a hit: top-dose activity change, negative = inhibition, hits mostly inhibitors; AlphaScreen HP1-beta / biotin-H3K9me3 peptide binding; P83916; further: nearly all actives have a fitted effect of over 70% in size
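HP1-beta protein (50 nM final) preincubated 30 min at room temperature with biotinylated H3(1-18)K9me3 peptide (50 nM) in PBS pH 7.4, 0.01% Tween-20, then compound added for 30 min. AlphaScreen streptavidin donor/nickel chelate acceptor beads (10 ug/mL final), 30 min dark, luminescence read.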
ALOX12 inh: ALOX12 (human) lipoxygenase inhibition. P18054. purified 12hLO, xylenol orange hydroperoxide absorbance. Potency, µM (top dose mostly 108 µM), without a hit: at the top dose activity change, negative = inhibition, most hits filed as inhibitors. hit rate 1.1% among 580,000. AID 1671190; further: on the % scale 0 is the no-effect control and ±100 the full control effect
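Purified human 12hLO (150 nM final) in 25 mM Hepes, 0.01% Triton X-100, pH 7.0 was preincubated 15 min at room temperature with compound. Then 40 uM arachidonic acid was added, 30 min. Hydroperoxide was read by Fe-XO absorbance ratio 573/405 nm.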
Sfp PPTase inh: blocks B. subtilis Sfp PPTase activity. hit rate 3.5% among 310,000. AID 1490. Biochemical Sfp PPTase activity, qHTS. Q9F4F7. Potency, µM, for inactives: largest response in the series, negative = inhibition, most hits filed as inhibitors;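 further: the enzyme is Sfp with the accession as filed and its product quenches rhodamine fluorescence; 0% = enzyme reaction without inhibitor and -100% = no enzyme wells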
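Reaction rates are the 30-min fluorescence difference (ex 525, em 598 nm) in wells containing 15 nM Sfp, 5 uM rhodamine-CoA and 12.5 uM BHQ-2-YbbR at pH 7.6 with 10 mM MgCl2.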
G9a inh: blocks human histone lysine methyltransferase G9a; G9a H3K9 monomethylation, AlphaScreen, 2 h; hit rate 8.8% among 350,000; Potency, µM (top dose mostly 102 µM), without a hit: at the top dose activity, negative = inhibition, hits mostly inhibitors; Q96KQ7; further: on the % scale 0 is the no-effect control and ±100 the full control effect; nearly all actives have a fitted effect of over 75% in size
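AlphaScreen read-out: biotin-H3K9 peptide (500 nM) methylation by 20 nM enzyme with 20 uM SAM, 2 h at room temperature after 15 min compound preincubation; anti-monomethyl H3K9 antibody plus donor/acceptor beads, 10 min dark.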
* marks the source's active call; other numbers are inactive results; ? = inconclusive; . = no result shown; ! = not active in a repeat; [ ] = remark or other dose. An excerpt weighted towards active compounds, which were near 8.7% of everything screened. The call rests on the fitted dose curve; in most records, active means well fitted curve in the direction sought with a large enough effect; inconclusive means small, poorly fitted or top-dose-only effect, or another doubt; inactive means no such curve, though single readings can be large; an effect the other way counts as inactive or inconclusive. Potency means the concentration at half of the fitted maximal effect.

SMILES	JMJD2A Tudor inh	BAZ2B block	HP1b chromo inh	ALOX12 inh	Sfp PPTase inh	G9a inh
COc1cc(C(=O)O)nc2ccccc12	12.6µM*	39.8µM*	-10.2%	?	63.1µM*	12.4%[2.33 µM]
Cc1ncc(CCl)c2c1OC(C)(C)OC2	?	50.1µM*	48.9%	?	44.7µM*	?
O=c1[nH]n2c(=O)c3c([nH]c2c1N=Nc1cccc(Cl)c1)CCCC3	?	?	-31.5%	?	7.7%	?
COc1ccc(NC(=O)c2sc3nc(N4CCCC4)c4c(c3c2N)CC(C)(C)OC4)cc1	-5.1%	-7.0%	35.5%	?	10µM*	.
Cc1cc(N2C(=O)C(O)=C(C(=O)c3ccco3)C2c2ccccc2F)no1 (stereo not drawn)	-31.4%	?	13.4%	.	0.5%	79.4µM*
COc1ccc(CNC(=O)c2cccc3ccccc23)cc1	.	.	.	59.6%	.	.
COCCOC1CCOC2(CCN(C(=O)c3nn(C)c4ccccc34)CC2)C1 (stereo not drawn)	.	.	.	5.5%	.	.
Cc1ccc(C(=O)N2CCc3nnc([C@@H]4C[C@@H](O)CN4C(C)C)n3CC2)cn1	.	.	.	74.6%	.	.
Cc1ccc([N+](=O)[O-])cc1NC(=O)c1ccc(CSc2ccccc2)cc1	-11.7%	-4.8%	25.3%	-14.2%	31.6µM*	?
CCOc1cc(/C=C2/C(=O)ON=C2C)ccc1OCc1ccccc1	-0.7%	-38.1%	23.9%	?	-22.3%	.
O=C(N/N=C\c1cc(Br)ccc1O)c1ccc(S(=O)(=O)N2CCCCC2)cc1	?	-8.3%	51.1%	4.9%	27.6%	54.6%[59 µM]
O=C(/C=N/O)NCc1cccnc1	-8.4%	-25.6%	21.0%	10.4%	8.4%	?
CC(=O)CCc1ccc(OCCCCN2CCC(Cc3ccccc3)CC2)cc1	3.55µM*	50.1µM*	?	?	?	10µM*
CCOc1ccccc1CCCN1CC2(CCNCC2)CCC1=O	.	.	.	-7.1%	.	.
Cc1ccc(-c2csc(NC(=O)CSc3nc4ccccc4c(=O)n3CCCN(C)C)n2)cc1	44.7µM*	?	?	?	56.2µM*	39.8µM*
COc1ccc(NC(=O)C2=CC(c3cccs3)=NS(=O)(=O)N2C)cc1	?	-26.5%	5.5%	1.2%[57.4 µM]	18.0%	-11.6%
O=C(NC1CCCCC1)c1ccc2ncsc2c1	.	.	.	1.0%	.	.
O=c1c2ccccc2cnn1CN1CCN(S(=O)(=O)c2ccccc2Cl)CC1	.	.	.	-1.3%	.	.
COc1cc(OC)cc(C(=O)N2CCC(N3CCN(c4ccccc4OC)CC3)CC2)c1	1.12µM*	50.1µM*	?	?	-51.6%	7.94µM*
Cn1c(SCC(=O)c2ccc3c(c2)Cc2ccccc2-3)nnc1-c1ccccc1	-11.6%[11.4 µM]	?	28.5%	0.0%	79.4µM*	35.5µM*
CN(CC(=O)Nc1cccc(F)c1)C(=O)Cn1c(=O)cnc2ccccc21	-11.0%	-2.3%	21.9%	0.0%	.	?
COc1ccc(/C=C2\SC(=S)N(CCCC(=O)N3CCCCC3CCO)C2=O)cc1 (stereo not drawn)	35.5µM*	7.94µM*	-24.4%	-17.8%	-10.6%	-4.1%[0.0925 µM]
O=C(O)c1ccc(Cl)cc1I	.	.	.	11.5%	.	.
O=C(O)Cc1c[nH]c2ccc(O)cc12	-9.4%	.	29.7%	-7.7%	.	23.8µM*!
CCOCCCn1c(SCC(=O)Nc2oc(C)c3c(C)n[nH]c(=O)c23)nc2ccccc2c1=O	-14.8%	.	46.3%	-1.6%	.	.
SMILES	JMJD2A Tudor inh	BAZ2B block	HP1b chromo inh	ALOX12 inh	Sfp PPTase inh	G9a inh
NC(=O)COC(=O)c1ccc(C2Nc3ccccc3S(=O)(=O)N2)cc1 (stereo not drawn)	.	.	.	-7.5%	.	.
Cc1ccc(C(=O)Nc2ccc(C(=O)N/N=C/c3ccncc3)cc2)cc1	.	?	.	.	-17.4%	31.6µM*
O=C(CC(=O)N/N=C/c1ccccc1[N+](=O)[O-])N/N=C/c1ccccc1[N+](=O)[O-]	.	.	.	-6.1%	.	.
C#CCNC(=O)c1ccccc1NCC(=O)Nc1ccccc1OC(F)F	.	.	.	-2.1%	.	.
O=C1CCN(C(=O)c2ccc(Cl)cc2)N1	89.1µM*	56.2µM*	8.5%	-9.5%	?	12.6µM*
COc1ccccc1CNC(=O)c1sc(-c2ccc(OC)c(OC)c2)nc1C	.	.	.	-12.4%	.	.
O=[N+]([O-])c1ccccc1CNc1ccc(F)c(Cl)c1	?	50.1µM*	-28.7%	-15.2%	-15.9%	?
N#CC(C(=O)c1ccco1)c1ccccn1 (stereo not drawn)	-24.4%	4.2%	16.7%	14.3%	18.9%	35.5µM*
Cc1nc2ccccn2c1C(=O)N/N=C/c1ccc(CNC(=O)C(=O)Nc2ccccc2)o1	-23.6%	-23.5%	13.8%	5.6%	5.1%	7.6%[59 µM]
CCN1CCN(c2ccc(S(=O)(=O)N3CCCCC3)cc2NC(=O)c2ccc([N+](=O)[O-])s2)CC1	?	-7.2%	?	?	.	10µM*
O=S1(=O)N[C@@H](Cc2ccccc2)COc2cc(NCCCN3CCOCC3)ccc21	.	.	.	50.1µM*	.	.
COc1ccc(NC(=O)C2=C(C)Nc3nc(SCc4ccccc4C)nn3C2c2ccc(Br)cc2)cc1 (stereo not drawn)	-17.1%	2.6%	4.4%	2.4%	.	-35.0%[59 µM]
CCOC(=O)c1cccc(Nc2cc(-c3ccccc3)ncn2)c1	-0.7%	50.1µM*	?	?	.	15.8µM*
Cc1cccc(C(=O)N2CCCC(Cc3ncc(C)n3Cc3ccccc3)C2)c1 (stereo not drawn)	.	.	.	22.4%	.	.
c1ccc(N/N=C(\Cc2ncc[nH]2)c2ccccc2)cc1	-27.8%[57.1 µM]	?	?	?	-5.7%	2.82µM*
CC(C)(C)c1ccc(COn2c(=O)c(-c3ccco3)[n+]([O-])c3ccccc32)cc1	9.5%	-9.9%	27.9%	?	56.2µM*	?
Cc1cccc(NC(=S)N2CCN(S(=O)(=O)c3cccc(F)c3)CC2)c1	-11.1%	-38.7%	5.8%	13.0%	11.5%	1.5%
COc1ccc(Cl)cc1NC(=O)Cn1c(-c2ccc(F)cc2)nc(C)c(CCO)c1=O	.	.	.	-2.0%	.	.
Cc1cccc(N2CCN(C(=O)CC3CCCCN(Cc4ccccc4)C3=O)CC2)c1 (stereo not drawn)	.	.	.	7.2%	.	.
CCCNC(=S)N1CCN(CC)CC1	1.78µM*	50.1µM*	-52.5%	?	-25.4%	10µM*
Cc1ccc(N/N=C/c2ccncc2)cc1	?	?	6.9%	?	13.5%	28.2µM*
O=C(NC(=S)N1CCCCC1c1cccnc1)c1ccc(F)cc1 (stereo not drawn)	-19.4%	-12.6%[57.1 µM]	-1.3%	-4.7%	-16.4%	31.6µM*
CCOC(=O)CSc1nc(C)c(C(=O)OCC)s1	15.4%	16.2%	26.4%	2.7%	-7.4%	-1.0%[12.7 µM]
O=c1c2ccccc2nc2sc3ccccc3n12	-1.4%[11.4 µM]	2.8%	29.4%	167.4%	2.0%	5.3%[59 µM]
